High-throughput results: PubChem BioAssay, National Center for Advancing Translational Sciences (NCATS)
Only some compounds are listed: those with a hit (about 19% of all), similar ones and a draw of the others.
ELG1 DNA repair: qHTS screen for small molecules that inhibit ELG1-dependent DNA repair in human embryonic kidney (HEK293T) cells expressing luciferase-tagged ELG1; HEK293T ELG1-luciferase reporter, luminescence, 16 h; DNA damage induced by 5-fluorouridine; Potency, µM (doses to about 46.1 µM), most hits filed as inhibitors; 330,000 compounds, 2.3% hits; AID 504467, 2011; further: nearly all actives have a fitted effect of over 55% in size
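Reporter activity after DNA damage by 5-fluorouridine is monitored. Compound-treated cells incubate 16 hr at 37 °C, then ONE-Glo is added for 30 min before luminescence reading.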
Giardia killer: Small Molecules that selectively kill Giardia lamblia: qHTS. 340,000 compounds, 0.15% hits. activity change, % at 7.66 µM, hits read low. Giardia lamblia trophozoite viability; in the data active means activity change below about -80%; inconclusive means between about -30% and that limit;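 further: parasites exposed to compound for two days anaerobically before the ATP read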
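ATP-content bioluminescence gauges trophozoite survival. Cells (100/well) receive compound and incubate anaerobically for 48 hrs at 37 deg C; detection reagent follows for 15-30 min at room temperature.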
TDP1 inh: qHTS Assay for Inhibitors of Tyrosyl-DNA Phosphodiesterase (TDP1); AID 485290, 2010; 350,000 compounds, 0.28% hits; Potency, µM (doses to about 130 µM), most hits filed as inhibitors; recombinant TDP1, AlphaScreen DNA substrate cleavage; further: nearly all actives have a fitted effect of over 40% in size
Target sequence (Q9NUW8 whole entry, looked up): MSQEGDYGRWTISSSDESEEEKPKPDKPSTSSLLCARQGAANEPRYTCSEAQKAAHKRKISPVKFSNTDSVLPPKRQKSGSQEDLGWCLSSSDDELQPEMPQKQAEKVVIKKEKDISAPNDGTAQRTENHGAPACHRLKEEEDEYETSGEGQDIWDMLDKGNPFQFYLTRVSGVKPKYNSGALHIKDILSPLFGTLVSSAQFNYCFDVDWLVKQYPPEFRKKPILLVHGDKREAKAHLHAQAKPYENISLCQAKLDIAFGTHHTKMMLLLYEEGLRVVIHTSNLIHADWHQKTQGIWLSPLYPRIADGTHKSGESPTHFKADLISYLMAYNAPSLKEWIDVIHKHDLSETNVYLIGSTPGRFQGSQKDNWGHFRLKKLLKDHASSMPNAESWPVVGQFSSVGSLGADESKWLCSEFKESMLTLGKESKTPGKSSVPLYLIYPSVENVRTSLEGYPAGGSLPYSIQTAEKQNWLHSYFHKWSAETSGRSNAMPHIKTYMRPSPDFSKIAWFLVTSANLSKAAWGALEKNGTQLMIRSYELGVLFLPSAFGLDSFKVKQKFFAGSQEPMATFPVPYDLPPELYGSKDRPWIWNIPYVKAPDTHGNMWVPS
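AlphaScreen read-out: signal falls as enzyme removes the 3' tyrosine-FITC from a 5'-biotinylated DNA oligo (15 nM, 5 min, RT). Enzyme was E. coli-made recombinant Tdp1 at 1 nM, exposed to compound for 15 min beforehand; beads 10 ug/ml, 10 min.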
IL1B secr inh: qHTS for Inhibitors of Inflammasome Signaling: IL-1-beta AlphaLISA Primary Screen | THP-1 LPS/ATP IL-1B secretion, AlphaLISA, 16 h; hits give low values | activity change, % at 57.5 µM | 360,000 compounds, 4.7% hits | AID 743279, 2014; in the data active means activity change below about -50%; inconclusive means mostly about -30% to -49%
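Secreted IL-1B measured by AlphaLISA bead assay after 16 h compound exposure of THP-1 cells; compounds (final up to 57.5 uM) added 1 h before LPS (250 ng/mL) and ATP (1.25 mM) stimulation; lower signal means less secretion.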
TDP1 cell CPT: qHTS for Inhibitors of human tyrosyl-DNA phosphodiesterase 1 (TDP1): qHTS in cells in presence of CPT | chicken DT40 Tdp1-/-;hTDP1 cells + 20 nM CPT, ATP luminescence, 48 h | Potency, µM (titrated, usually from 46.2 µM), most hits filed as inhibitors | 420,000 compounds, 12% hits; further: nearly all actives have a fitted effect of over 55% in size
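Chicken DT40 Tdp1-/- cells complemented with human TDP1, 400 cells/well, exposed to compounds plus 20 nM camptothecin for at least 48 h at 37 C; viability read as ATP content by CellTiter-Glo luminescence.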
DT40 TDP1 no CPT: qHTS for Inhibitors of human tyrosyl-DNA phosphodiesterase 1 (TDP1): qHTS in cells in absence of CPT. DT40 Tdp1-/- hTDP1 cells, no CPT, ATP luminescence, 48 h. 420,000 compounds, 15% hits. Potency, µM (highest dose often 46.2 µM), usual class: inhibitors. AID 686978, 2013; further: nearly all actives have a fitted effect of over 55% in size
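Chicken DT40 Tdp1-/- cells complemented with human TDP1, screened without camptothecin (DMSO vehicle only), 400 cells/well. Compounds pin-transferred, cells incubated at 37 °C for at least 48 hr. Growth read as ATP-dependent luminescence (CellTiter-Glo, 30 min at RT).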
Numbers stand for hits; - = inactive; ? = inconclusive; . = no result given; [ ] = dose if it differs, or a comment. Unless noted, the call rests on the fitted dose curve; in most records, active means well fitted curve in the direction sought with a large enough effect; inconclusive means small, poorly fitted or top-dose-only effect, or another doubt; inactive means no such curve, though single readings can be large; an effect the other way counts as inactive or inconclusive.

SMILES	ELG1 DNA repair	Giardia killer	TDP1 inh	IL1B secr inh	TDP1 cell CPT	DT40 TDP1 no CPT
O=C(c1ccc([N+](=O)[O-])cc1)N(Cc1ccco1)c1ccccn1	.	.	-	.	-	-
Cc1cccc2cc(C#N)c(SCC(=O)N3CC(=O)Nc4ccccc43)nc12	?	-	-	-	2.6µM	2.1µM
COc1ccc(-c2cccc(NS(=O)(=O)c3cc(C)c(Cl)cc3C)c2)nn1	.	.	-	.	13µM	23µM
Cc1ccc(S(=O)(=O)NN=C2C(=O)C3CCC2C3Cl)cc1 (stereo unspecified)	.	-	.	-	-	-
O=C(NCCc1ccccc1)C(=O)NCC(c1cccnc1)N1CCN(c2ccccc2)CC1 (stereo unspecified)	.	.	-	.	20.6µM	16.4µM
COc1ccccc1NS(=O)(=O)c1cc(NC(=O)c2sccc2C)ccc1N1CCOCC1	-	-	-	-	20.6µM	?
COc1ccc(-c2csc(N(CCc3ccc(OC)c(OC)c3)C(=O)COc3ccccc3)n2)cc1	?	-	-	-	?	16µM
CN(C)c1ccc(C(=O)NCC(c2cccs2)N2CCOCC2)cc1 (stereo unspecified)	-	-	-	-	-	-
CCn1c(C(=O)N2CCC(C(=O)NCCc3ccccc3)CC2)cc2sccc21	.	.	-	.	?	26µM
COc1ccccc1NC(=O)c1cc2c(=O)n(C)c3ccccc3c2n1C	?	-	.	?	?	15µM
COc1cc([C@@H]2c3cc4c(cc3[C@@H](O)[C@H]3COC(=O)[C@H]23)OCO4)cc(OC)c1O[Si](C)(C)C(C)(C)C	?	-	-	-87.9	13µM	14.6µM
CC(=O)OC[C@H]1O[C@@H](n2ncc(=O)[nH]c2=O)[C@H](OC(C)=O)[C@@H]1OC(C)=O	?	-	-	-	?	11µM
CCn1c(-c2cccnc2)nc2cc(NC(=O)COC)cc(C(=O)N3CC[C@@H]4CCCC[C@H]4C3)c21	.	.	.	.	-	-
CCOC(=O)c1sc(NC(=O)c2ccoc2C)c(C(N)=O)c1C	8.2µM	-	-	-	25.9µM	16.4µM
Cc1cccc(CCNC(=O)C2CCCN(S(=O)(=O)c3ccc4c(c3)oc(=O)n4C)C2)c1 (stereo unspecified)	.	.	-	.	?	-
COc1ccc(Cc2c(-c3ccc(F)cc3)nc3c(C)cc(Br)cn23)c(C)c1	.	.	.	-	?	18µM
NS(=O)(=O)c1ccc(NC(=O)COc2ccc(S(=O)(=O)N3CCCC3)cc2)cc1	-	-	-	-	-	-
CCc1nc2ccccc2n1CC1CC1(Cl)Cl (stereo unspecified)	-	-	-	-	-	-
Cc1ccc(-c2cc(NC(=O)CCl)n(-c3ccccc3)n2)cc1	-	-	-	-98.7	-	7.31µM
CCN(CC)CCNC(=O)C(=O)NCC1OCCN1S(=O)(=O)c1cccs1 (stereo unspecified)	.	-	.	-	-	-
Cc1nn2c(=O)cc(COC(=O)c3cccc(NC(=O)c4ccc(F)cc4)c3)nc2s1	.	.	-	.	12µM	10µM
CC(C)c1cccc(C(C)C)c1NC(=O)COC(=O)[C@H](C)NC(N)=O	-	-	-	-	-	-
O=[N+]([O-])c1ccc2nc(-c3ccc(OC(F)F)cc3)cn2c1	?	?	-	-	-	-
CCc1cccc(C)c1Nc1c(-c2cccc(O)c2)nc2nc(C)cc(C)n12	.	.	-[12.3 µM]	.	?	?
c1ccc(CCc2nn3c(Cn4cnc5ccccc54)nnc3s2)cc1	-	-	-	-	18.4µM	18.4µM
SMILES	ELG1 DNA repair	Giardia killer	TDP1 inh	IL1B secr inh	TDP1 cell CPT	DT40 TDP1 no CPT
CC(C)NC(=O)N(C)C[C@@H]1OCCCC[C@@H](C)Oc2ccc(NC(=O)Nc3ccc(F)cc3)cc2C(=O)N([C@H](C)CO)C[C@@H]1C	.	.	.	-	-	-
Cc1ccc(-n2ncc(C(=O)NCCN3CCc4ccccc4C3)c2C2CCN(C(=O)OC(C)(C)C)CC2)c(C)c1	.	.	-	.	?	?
COc1ccc(CC(=O)Nc2cccc(-c3nnc(-c4cccc(C)c4)o3)c2)cc1OC	2.91µM	-	-	-	?	23.1µM
CCc1ccc(/C=C2\SC(=S)N(CCC(=O)NCCCN3CCOCC3)C2=O)cc1	-	-	-	-88	?	?
CCn1c(SCC(=O)Nc2nccs2)nnc1-c1cc2cccc(OC)c2o1	-	-	-	-	-	-
CN(CCCNC(=O)c1cc2c(Cl)nc3ccccc3c2s1)Cc1ccccc1	-	-	-	-82	15µM	21µM
CCc1ccc(OC2(C)CCN(Cc3ccc4c(c3)OCCO4)C2)cc1 (stereo unspecified)	.	.	.	-	?	?
O=C(CC1C[C@H](C(=O)N2CCCCC2)[C@@]2(CCc3ccccc3)c3[nH]c4ccccc4c3CCN2C1=O)NCc1cccc(C(F)(F)F)c1 (stereo partly specified)	-	-	-	?	?	16µM
COc1ccc(/C=C2/SC(=O)NC2=O)cc1	?	-	-	-	?	-
COc1ccc(C[C@H]2CN3C(=NC[C@@H]3Cc3ccc(O)cc3)N2C[C@H](C)NC(=O)CCC2CCCCC2)cc1	-	-	.	-	8.2µM	16µM
COc1ccc(S(=O)(=O)N2CCc3ccccc32)cc1C(=O)NCc1ccco1	-	-	?	-	-	?
CCOC(=O)CCCCC(=O)c1[nH]c(=O)[nH]c1CSc1nnc2c3ccccc3n(C(C)C)c2n1	-	-	-	-	-	?
O=C(COC(=O)CNC(=O)c1cccs1)Nc1ccc(C(F)(F)F)cc1[N+](=O)[O-]	-	-	-	-	-	-
Cc1ccc(NC(=O)c2ccc(N3CCCC3=O)cc2)cc1S(=O)(=O)N1CCCCC1	-	-	-	-	-	-
CC(c1ccccc1C(O)c1ccccc1)N(C)C (stereo unspecified)	-	-	-	-	-	-
COc1ccc(N2CCN(C(=O)CCc3nnc4ccc(N5CCC(C)CC5)nn34)CC2)cc1	-	-	-	-	18.4µM	18.4µM
CNC(=O)c1sc(N2N=C3/C(=C/c4ccccc4)CCCC3C2c2ccccc2)nc1C (stereo unspecified)	?	-	-	-	?	12.6µM
O=C(Nc1cccc(S(=O)(=O)NCc2ccco2)c1)c1cc(-c2ccccc2)nc2ccccc12	20.6µM	-	-	-87.5	?	23.1µM
CCCCOc1cc(C[C@@H]2CNC(=O)N2)ccc1OC	.	.	-	.	-	-
Cc1ccc(Cc2c(C)nc3c(-c4ccccc4)c(C)[nH]n3c2=O)cc1	.	.	-	.	6.5µM	4.6µM
CCc1ccc(OCc2n[nH]c(=S)n2C(C)CCCC(C)C)cc1 (stereo unspecified)	-	-	-	-	?	?
CCOCC(=O)Nc1ccc([N+](=O)[O-])cc1C	?	-	-	-	-	-
CC(=O)OCC(=O)[C@@]1(O)CCC2C3CCC4=CC(=O)CC[C@]4(C)C3C(O)C[C@]21C (stereo partly specified)	.	.	-	.	-	-
CC(C)CCNC(=O)c1sc2ccc(S(=O)(=O)N3CCCCC3)cc2c1N	?	-	-	-52.2	23.1µM	20.6µM
COc1cc(OC)c(N(C)C(=O)CSc2c3c(nc4ccc(Cl)cc24)CCCC3)cc1Cl	.	.	-	.	18.4µM	?
CCN(CC)CCCNC(=O)/C=C/C(=O)O	-	-	-	-	18.4µM	20.6µM
